Experimental data published in PubChem BioAssay (NCI).
Compounds without any hit were thinned out: in the full panel of roughly 79,000, 15% have a hit. The source made the active and inactive calls. Cut-off read from the data, not from the text of the source: active = growth inhibition above about 70%; inactive = the rest.

Assays:
[1] = NCI Yeast Anticancer Drug Screen. Data for the rad52 strain (AID 147);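 note: 0% = growth of vehicle-treated control cultures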; conditions: S. cerevisiae rad52 mutant growth inhibition, stronger effect = higher value
How it was run: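 Inhibition of yeast growth, referenced to vehicle controls, was the measured output for a strain with defective DNA damage repair.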

[2] = NCI Yeast Anticancer Drug Screen. Data for the wt1 strain (AID 149);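 note: 0% = growth of vehicle-treated wt1 cultures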; conditions: S. cerevisiae wt1 strain (SPY 50644) growth inhibition, stronger effect = higher value
How it was run: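 wt1 yeast, compound-treated; % growth inhibition vs vehicle control.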

[3] = NCI Yeast Anticancer Drug Screen. Data for the rad50EPP+ strain (AID 151);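 note: 0% = growth of vehicle-treated control cultures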; conditions: S. cerevisiae rad50 mutant strain, stronger effect = higher value
How it was run: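 Genetically defined yeast (rad50EPP+, DNA damage repair alteration) is grown with compound, and inhibition of growth is expressed relative to vehicle-treated controls.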

[4] = NCI Yeast Anticancer Drug Screen. Data for the mgt1 strain (AID 153); conditions: S. cerevisiae mgt1 mutant growth inhibition, stronger effect = higher value
How it was run: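 In the mgt1 strain, test compounds were added and growth inhibition was determined relative to vehicle-treated controls.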

[5] = NCI Yeast Anticancer Drug Screen. Data for the rad50 strain (AID 155);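 note: 0% = growth of vehicle-only cultures of the same strain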; conditions: S. cerevisiae rad50 strain growth inhibition, stronger effect = higher value
How it was run: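 Genetically altered yeast (DNA repair pathway); compound treatment; growth inhibition vs vehicle ctrl.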

[6] = NCI Yeast Anticancer Drug Screen. Data for the mec2-1 strain (AID 157); conditions: S. cerevisiae mec2-1 strain, stronger effect = higher value
How it was run: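 Each compound was tested on mec2-1 yeast, a strain altered in DNA damage repair or cell cycle control. Growth inhibition is reported relative to vehicle.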

[7] = NCI Yeast Anticancer Drug Screen. Data for the rad14 strain (AID 159);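 note: 0% = growth of vehicle-treated control cultures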; conditions: S. cerevisiae rad14 strain growth inhibition, stronger effect = higher value
How it was run: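 Test compounds were applied to a repair-deficient yeast strain. Its growth was then compared with that of cultures given vehicle alone, and inhibition was expressed relative to those controls.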

[8] = NCI Yeast Anticancer Drug Screen. Data for the sgs1 mgt1 strain (AID 161);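 note: 0% = growth of cultures given vehicle only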; conditions: S. cerevisiae sgs1 mgt1 strain, stronger effect = higher value
How it was run: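 Inhibition of yeast growth, normalised to vehicle-treated controls, is reported for a strain bearing genetic alterations in DNA damage repair.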

[9] = NCI Yeast Anticancer Drug Screen. Data for the cln2 rad14 strain (AID 165);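 note: 0% = growth equal to vehicle treated cultures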; conditions: S. cerevisiae cln2 rad14 strain, stronger effect = higher value
How it was run: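 Test compounds were added to cln2 rad14 yeast cultures; inhibition of growth was then determined by comparison with vehicle treatment.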

[10] = NCI Yeast Anticancer Drug Screen. Data for the bub3 strain (AID 167); conditions: S. cerevisiae bub3 mutant strain, stronger effect = higher value
How it was run: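 Yeast carrying a defined mutation is treated with each compound, and growth is compared with that of vehicle-exposed cells to give inhibition.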

[11] = NCI Yeast Anticancer Drug Screen. Data for the wt2 strain (AID 169);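 note: 0% = growth of vehicle-treated yeast cultures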; conditions: S. cerevisiae wt2 strain growth inhibition, stronger effect = higher value
How it was run: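 The panel's yeast strains carry defined changes in DNA repair or cell cycle genes. Each strain is grown with compound, and growth loss is scored relative to vehicle.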

[12] = NCI Yeast Anticancer Drug Screen. Data for the mlh1 strain (AID 171);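 note: 0% = growth of vehicle-treated control cultures of the same strain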; conditions: S. cerevisiae mlh1 strain growth inhibition, stronger effect = higher value
How it was run: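 Inhibition values reflect reduced yeast growth in the presence of compound, referenced to vehicle controls, using a strain chosen for its alteration in DNA repair or cell cycle control.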

[13] = NCI Yeast Anticancer Drug Screen. Data for the sgs1 strain (AID 173);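 note: 0% = growth of vehicle-only control cultures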; conditions: S. cerevisiae sgs1 mutant, stronger effect = higher value
How it was run: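 Vehicle-treated cultures served as reference for growth inhibition of a yeast strain altered in DNA damage repair or cell cycle control after compound exposure.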

[14] = NCI Yeast Anticancer Drug Screen. Data for the mlh1 rad18 strain (AID 175); conditions: S. cerevisiae mlh1 rad18 strain growth inhibition, stronger effect = higher value
How it was run: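 Inhibition values reflect reduced growth of mutant yeast versus vehicle-treated controls following compound exposure; the mutations affect DNA damage repair.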

[15] = NCI Yeast Anticancer Drug Screen. Data for the rad18 strain (AID 177); conditions: S. cerevisiae rad18 mutant growth inhibition, stronger effect = higher value
How it was run: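 Steps: expose repair-mutant yeast to compound; measure growth; express as inhibition relative to vehicle control.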

[16] = NCI Yeast Anticancer Drug Screen. Data for the CLN2oe strain (AID 163);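 note: 0% = growth of vehicle-only control cultures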; conditions: S. cerevisiae CLN2oe strain, stronger effect = higher value
How it was run: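 First, the altered yeast strain was treated with each compound; second, its growth was measured; finally, inhibition was derived by comparison with vehicle controls.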

[17] = at 5.0 µM (retest, dose inferred, filed as 0.5)
[18] = at 50.0 µM (retest, dose inferred, filed as 5.0)

Measured: growth inhibition

Cc1cccc(C)c1NC(=O)C(C#N)C1=C(Cl)C(=O)c2ccccc2C1=O (stereo not drawn)
active: [1]; at 11.0 µM 93% | [1]; at 33.0 µM 95% | [1]; at 100.0 µM 94% | [2]; at 11.0 µM 94% | [2]; at 33.0 µM 98% | [2]; at 100.0 µM 97% | [3]; at 11.0 µM 98% | [3]; at 33.0 µM 98% | [3]; at 100.0 µM 96% | [4]; at 3.7 µM 78% | [4]; at 11.0 µM 98% | [4]; at 33.0 µM 98% | [4]; at 100.0 µM 98% | [5]; [17] 95% | [5]; at 11.0 µM 97% | [5]; at 33.0 µM 97% | [5]; [18] 96% | [5]; at 50.0 µM 91.2% | [5]; at 100.0 µM 96% | [6]; [17] 99% | [6]; at 11.0 µM 98% | [6]; at 33.0 µM 98% | [6]; [18] 99% | [6]; at 50.0 µM 93.1% | [6]; at 100.0 µM 98% | [7]; at 3.7 µM 88% | [7]; at 11.0 µM 98% | [7]; at 33.0 µM 98% | [7]; at 100.0 µM 97% | [8]; [17] 99% | [8]; [18] 99% | [8]; at 50.0 µM 93.7% | [9]; [18] 98% | [9]; at 50.0 µM 92.8% | [10]; at 3.7 µM 70% | [10]; [17] 99% | [10]; at 11.0 µM 97% | [10]; at 33.0 µM 97% | [10]; [18] 98% | [10]; at 50.0 µM 92.2% | [10]; at 100.0 µM 95% | [11]; at 11.0 µM 98% | [11]; at 33.0 µM 98% | [11]; at 100.0 µM 98% | [12]; at 3.7 µM 78% | [12]; at 11.0 µM 98% | [12]; at 33.0 µM 98% | [12]; at 100.0 µM 98% | [13]; at 11.0 µM 97% | [13]; at 33.0 µM 98% | [13]; at 100.0 µM 97% | [14]; [17] 98% | [14]; [18] 98% | [14]; at 50.0 µM 91.7% | [15]; at 11.0 µM 92% | [15]; at 33.0 µM 97% | [15]; at 100.0 µM 96%
inactive: [1]; at 1.2 µM -43% | [1]; at 3.7 µM 46% | [2]; at 1.2 µM -24% | [2]; at 3.7 µM 24% | [3]; at 1.2 µM 14% | [3]; at 3.7 µM 67% | [4]; at 1.2 µM -4% | [5]; at 1.2 µM -11% | [5]; at 3.7 µM 23% | [6]; at 1.2 µM -7% | [6]; at 3.7 µM 62% | [7]; at 1.2 µM -2% | [9]; [17] 65% | [10]; at 1.2 µM 6% | [11]; at 1.2 µM -22% | [11]; at 3.7 µM 35% | [12]; at 1.2 µM -4% | [13]; at 1.2 µM 8% | [13]; at 3.7 µM 45% | [15]; at 1.2 µM -32% | [15]; at 3.7 µM -1%

CCOC(=O)Nc1ccc(C)c(NC(=O)OCC)c1
inactive: [1]; at 1.2 µM 3% | [1]; at 3.7 µM 8% | [1]; at 11.0 µM 15% | [1]; at 33.0 µM 21% | [1]; at 100.0 µM 23% | [2]; at 1.2 µM 6% | [2]; at 3.7 µM 13% | [2]; at 11.0 µM 12% | [2]; at 33.0 µM 15% | [2]; at 100.0 µM 17% | [3]; at 1.2 µM 4% | [3]; at 3.7 µM 8% | [3]; at 11.0 µM 19% | [3]; at 33.0 µM 34% | [3]; at 100.0 µM 47% | [4]; at 1.2 µM 3% | [4]; at 3.7 µM 9% | [4]; at 11.0 µM 12% | [4]; at 33.0 µM 12% | [4]; at 100.0 µM 16% | [5]; at 1.2 µM 5% | [5]; at 3.7 µM 6% | [5]; [17] 22% | [5]; at 11.0 µM 16% | [5]; at 33.0 µM 19% | [5]; at 50.0 µM -1.75% | [5]; at 100.0 µM 26% | [6]; at 1.2 µM 4% | [6]; at 3.7 µM 8% | [6]; [17] -2% | [6]; at 11.0 µM 11% | [6]; at 33.0 µM 19% | [6]; [18] 14% | [6]; at 50.0 µM 6% | [6]; at 100.0 µM 20% | [7]; at 1.2 µM 3% | [7]; at 3.7 µM 7% | [7]; at 11.0 µM 10% | [7]; at 33.0 µM 15% | [7]; at 100.0 µM 21% | [16]; at 1.2 µM 9% | [16]; at 3.7 µM 13% | [16]; at 11.0 µM 23% | [16]; at 33.0 µM 23% | [16]; at 100.0 µM 23% | [9]; [17] 11% | [9]; [18] 23% | [9]; at 50.0 µM -38.4% | [10]; at 1.2 µM 2% | [10]; at 3.7 µM 8% | [10]; [17] 35% | [10]; at 11.0 µM 7% | [10]; at 33.0 µM 13% | [10]; at 50.0 µM 14.3% | [10]; at 100.0 µM 13% | [11]; at 1.2 µM 4% | [11]; at 3.7 µM 8% | [11]; at 11.0 µM 10% | [11]; at 33.0 µM 14% | [11]; at 100.0 µM 13% | [12]; at 1.2 µM 3% | [12]; at 3.7 µM 8% | [12]; at 11.0 µM 14% | [12]; at 33.0 µM 19% | [12]; at 100.0 µM 23% | [13]; at 1.2 µM 3% | [13]; at 3.7 µM 6% | [13]; at 11.0 µM 12% | [13]; at 33.0 µM 20% | [13]; at 100.0 µM 30% | [14]; [17] 34% | [14]; at 50.0 µM 8.35% | [15]; at 1.2 µM 8% | [15]; at 3.7 µM 14% | [15]; at 11.0 µM 30% | [15]; at 33.0 µM 61%
active: [5]; [18] 80% | [10]; [18] 76% | [14]; [18] 78% | [15]; at 100.0 µM 82%
